Screening data from PubChem.
Shown are actives, neighbours in structure and some others; about 19% of the full set was active somewhere.
TDP1 cell noCPT = qHTS for Inhibitors of human tyrosyl-DNA phosphodiesterase 1 (TDP1): qHTS in cells in absence of CPT. DT40 Tdp1-/- hTDP1 cells, no CPT, ATP luminescence, 48 h. Potency, µM (highest dose often 46.2 µM), inactives show at the highest dose activity change, negative = growth inhibition, hits mostly inhibitors. AID 686978, 2013. 420,000 compounds, 15% hits; note: potency is the fitted concentration of half-maximal effect; % is set by controls: 0 for no effect and ±100 for the full control effect; nearly all actives have a fitted effect of over 55% in size
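Growth kinetics read by CellTiter-Glo luminescence after ≥48 hr at 37 °C. Cells: DT40 Tdp1-/- stably carrying human TDP1, 400 per well, compound exposure in the absence of CPT (DMSO vehicle).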
DT40 TDP1 CPT = qHTS for Inhibitors of human tyrosyl-DNA phosphodiesterase 1 (TDP1): qHTS in cells in presence of CPT. 420,000 compounds, 12% hits. Potency, µM (series often up to 46.2 µM), for inactives: at the top dose activity change, negative = growth inhibition, most hits filed as inhibitors. chicken DT40 Tdp1-/-;hTDP1 cells + 20 nM CPT, ATP luminescence, 48 h. AID 686979, 2013; note: potency is the fitted concentration of half-maximal effect; % is set by controls: 0 for no effect and ±100 for the full control effect; nearly all actives have a fitted effect of over 55% in size
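Chicken DT40 Tdp1-/- cells complemented with human TDP1, 400 cells/well, exposed to compounds plus 20 nM camptothecin for at least 48 h at 37 C; viability read as ATP content by CellTiter-Glo luminescence.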
IL1B secr inh = qHTS for Inhibitors of Inflammasome Signaling: IL-1-beta AlphaLISA Primary Screen | THP-1 LPS/ATP IL-1B secretion, AlphaLISA, 16 h; stronger effect = lower value | activity change, % at 57.5 µM | 360,000 compounds, 4.7% hits | AID 743279, 2014; in the data active = activity change below about -50%; inconclusive = mostly about -30% to -49%; note: % is set by controls: 0 for no effect and ±100 for the full control effect
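THP-1 cells pretreated 1 hr with compounds (up to 57.5 uM final), then stimulated with LPS (250 ng/mL final) plus ATP (1.25 mM final); secreted IL-1B measured by AlphaLISA after 16 hr, decreased signal indicating inhibition.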
HepG2 viability = qHTS for Inhibitors of TGF-b: Cytotox Counterscreen; HepG2 CAGA-GFP viability, ATP luminescence, 18 h; Potency, µM (titrated, usually from 46.1 µM), inactives show top-dose activity change, negative = cytotoxicity, most hits filed as cytotoxic; 410,000 compounds, 0.76% hits; note: potency is the fitted concentration of half-maximal effect
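HepG2 CAGA-GFP cells (1000/well, DMEM with 1% FBS) received compound, then TGF-beta at 500 pg/mL final, and were incubated 18 hours at 37 degrees C. Viability was read by CellTiter-Glo luminescence. Media-only wells were set as complete cell-killing and DMSO as no toxicity.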
TGFb inhibitor = qHTS for Inhibitors of TGF-b | 410,000 compounds, 1.2% hits | Potency, µM (top dose mostly 46.1 µM), for the others: top-dose activity, negative = inhibition, hits mostly inhibitors | AID 588855, 2011 | HepG2 CAGA-GFP TGF-b/SMAD3 reporter, GFP fluorescence, 18 h; TGF-beta stimulated, 500 pg/mL final; note: potency is the fitted concentration of half-maximal effect; % is set by controls: 0 for no effect and ±100 for the full control effect; nearly all actives have a fitted effect of over 65% in size
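HEPG2 CAGA-GFP reporter cells (1000/well, DMEM with 1% FBS) received compounds, then recombinant TGF-beta at 500 pg/mL final for 18 hours at 37 degrees C. Per-cell GFP summed per well was normalised to unstimulated and stimulated DMSO controls before curve fitting.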
TDP1 block = qHTS Assay for Inhibitors of Tyrosyl-DNA Phosphodiesterase (TDP1). Tyrosyl-DNA phosphodiesterase 1 (Homo sapiens), Q9NUW8. recombinant TDP1, AlphaScreen DNA substrate cleavage. Potency, µM (top dose mostly 130 µM), without a hit: top-dose activity change, negative = inhibition, hits mostly inhibitors. 350,000 compounds, 0.28% hits. AID 485290, 2010; note: potency is the fitted concentration of half-maximal effect; % is set by controls: 0 for no effect and ±100 for the full control effect; nearly all actives have a fitted effect of over 40% in size
Target sequence (Q9NUW8 whole entry, looked up): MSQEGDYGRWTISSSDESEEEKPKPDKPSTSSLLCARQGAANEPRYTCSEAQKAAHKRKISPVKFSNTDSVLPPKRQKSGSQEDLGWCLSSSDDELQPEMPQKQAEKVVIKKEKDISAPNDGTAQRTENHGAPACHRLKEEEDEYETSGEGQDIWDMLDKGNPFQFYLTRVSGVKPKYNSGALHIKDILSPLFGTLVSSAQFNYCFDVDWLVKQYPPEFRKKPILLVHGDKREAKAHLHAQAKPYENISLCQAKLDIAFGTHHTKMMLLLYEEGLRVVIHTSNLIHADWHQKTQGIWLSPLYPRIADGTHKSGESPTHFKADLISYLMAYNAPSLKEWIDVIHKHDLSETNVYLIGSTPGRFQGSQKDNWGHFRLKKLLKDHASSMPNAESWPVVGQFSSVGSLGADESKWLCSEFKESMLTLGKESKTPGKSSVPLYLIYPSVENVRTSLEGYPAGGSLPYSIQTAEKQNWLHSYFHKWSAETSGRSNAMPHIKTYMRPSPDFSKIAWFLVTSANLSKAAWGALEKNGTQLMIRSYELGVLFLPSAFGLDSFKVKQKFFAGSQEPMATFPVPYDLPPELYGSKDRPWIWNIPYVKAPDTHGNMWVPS
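Steps: enzyme plus compound, 15 min RT; add biotin/phosphotyrosine-FITC oligonucleotide (15 nM final), react 5 min; add donor/acceptor beads (10 ug/ml final), 10 min; read AlphaScreen. Tdp1 at 1 nM final.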
* hit, by the source's call; u = inconclusive; x = not tested or not shown; ! = not active in a repeat; [ ] = remark or other dose. Unless noted, calls come from the whole dose curve; as a rule, active = well fitted curve in the direction sought with a large enough effect; inconclusive = small, poorly fitted or top-dose-only effect, or another doubt; inactive = no such curve, though single readings can be large; an effect the other way counts as inactive or inconclusive.

SMILES | TDP1 cell noCPT | DT40 TDP1 CPT | IL1B secr inh | HepG2 viability | TGFb inhibitor | TDP1 block
CC(C)(OOC(C)(C)c1ccccc1)c1ccccc1 | x | x | x | x | x | 5%
COc1ccc2c3c([nH]c2c1)C(C)=NCC3 | 18µM*! | u | -84* | -9% | 7% | 9%
Cc1cccc(N2CCN(CCc3ccccc3)CC2)c1C | u | u | -15 | -70% | u | -4%
CC(=O)[C@H]1CC[C@H]2C3CC[C@H]4C[C@H](O)CC[C@]4(C)C3CC[C@]12C (stereo partly drawn) | x | x | x | x | x | 11%
CCOC(=O)[C@]12Cc3ccccc3[C@H]1N(C(C)C)C(=O)c1cc(OC)ccc12 | 15µM* | 23µM* | -116* | x | x | x
Cc1ccc(-n2c(C)nc3ccccc3c2=O)cc1C | 15µM* | u | 28 | -21% | -26% | -2%
CCOC(=O)C(O)(c1ccc(NC(=S)NC(=O)c2ccc(Cl)cc2Cl)c(C)c1)C(F)(F)F (stereo not drawn) | 12µM* | u | -54* | -97% | u | 5%
CCCCCCCCCCCCCl | x | x | x | x | x | 4%
O=C1NCN(c2ccccc2)C12CCN(CCCOc1ccc(F)cc1)CC2 | 23µM* | u | x | x | x | 10%
COc1ccccc1NC(=O)Cn1c(=O)n(-c2cccc(Cl)c2)c(=O)c2sc3ccccc3c21 | 6.5µM* | 13µM* | x | 3% | 0% | -1%
C=CCn1c(O)c(C(C)=Nc2ccc(N(C)C)cc2)c(=O)[nH]c1=O | u | u | 4 | -22% | -5% | -5%
CN=C=O | x | x | x | x | x | 10%
Cc1ccc(NC(=O)N(C)C)cc1Cl | x | x | x | x | x | 10%
CCCOC(=O)c1c(N)n(Cc2cccs2)c2nc3ccccc3nc12 | u | 18µM* | -3 | 1% | -8% | x
CCC(Cl)[N+](=O)[O-] (stereo not drawn) | x | x | x | x | x | 13%
Nc1c(C(=O)OC2CCCCC2)c2nc3ccccc3nc2n1CC1CCCO1 (stereo not drawn) | 16µM* | u | u | 18% | 2% | -4%
COC(=O)C1=C(c2ccc(OCc3ccccc3)cc2)C[C@@H]2CC[C@H]1N2C(=O)NC1CCN(Cc2ccccc2)CC1 | 7.3µM* | 8.2µM* | -21 | -76% | u | 3%
C=CCN1C(=O)NC(=O)/C(=C\c2ccc(-c3ccccc3[N+](=O)[O-])o2)C1=O | 18µM* | u | -100* | -10% | u | -3%
